For 40 compounds, inhibition results are on record in PubChem BioAssay.

SMILES strings stand for the structures. Calls of active or inactive are those of the source.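 The calls were made as follows, unless noted: active = inhibition at or above 50% at 10 µM; inactive = inhibition below 50%.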

One may read the inhibition as the change of the read-out against control, counted positive when it falls.

A short description of the first test: inhibitors of Sendai virus-induced IRF3 signaling, primary screen, TLR/RLR signaling modifier project, cell-based, Sendai virus stimulus, luciferase, 10K MLSCN set (AID 602276).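 Also: firefly luciferase from ISG56 promoter only with Renilla not read in this screen; 0% = Sendai virus plus DMSO and 100% = medium plus DMSO without virus.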 The conditions noted are these: HEK293 RL24 IRF3 luciferase reporter, at 10 µM, active compounds read high.
In the case of `Cc1ccc(NC2=NC(c3ccccc3)n3c(nc(C)cc3=O)N2)cc1` (stereo not given), the inhibition is 14.2% (inactive).

Consider `CC(C)NC(=O)NC(=O)COc1cccc2c1OC(C)(C)C2`, for which the inhibition is 17.1% (inactive).

As for `COCCOc1nc2ccccc2nc1C`, the inhibition is 16.4% (inactive).

In the case of `O=C(CSc1nnc2scc(-c3ccccc3)n12)N1CCN(Cc2ccccc2)CC1`, the inhibition was 6.37% (inactive).

`CN1CCCN(C(=O)c2cc(=O)[nH]c3ccccc23)c2nc3ccccc3nc21`: the inhibition was 16.3% (inactive).

As to `CCOc1ccc(OCC)c(NC(=O)C2CCN(S(=O)(=O)c3cnc[nH]3)CC2)c1`, the inhibition was 4.79% (inactive).

As for `CC(=O)Nc1cccc(NC(=O)CSc2nnnn2C(C)C)c1`, the inhibition was 12.9% (inactive).

In the case of `CCc1ccc2oc(-c3cc(N)ccc3Cl)nc2c1`, the inhibition was -31.8% (inactive).

Consider `CC(C)CCn1c(SCC#N)nc2c(sc3ccccc32)c1=O`, for which the inhibition is 6.8% (inactive).

As for `O=c1c2c(nc3nc(COc4ccccc4)[nH]n13)CCC2`, the inhibition was 15.2% (inactive).

Consider `CCCCC(=O)Nc1nn(CCC)c2nc3ccccc3cc12`, for which the inhibition is 10.1% (inactive).

Consider `COc1nc2ccc(C)cc2cc1-c1noc(-c2cccnc2)n1`, for which the inhibition was 6.17% (inactive).

Take `O=C(NC1CCCc2ccccc21)C1CCN(S(=O)(=O)c2cnc[nH]2)CC1` (stereo not given): the inhibition was 4% (inactive).

With `CCn1cc(C2=NOC(C(=O)Nc3cc(C)nn3-c3ccccc3)C2)c(C)n1` (stereo not given), the inhibition is -1.87% (inactive).

Take `CC(C)CC(c1nnnn1C1CCCC1)N1CCN(c2ccccc2F)CC1` (stereo not given): the inhibition is 15.2% (inactive).

Consider `Cc1cc2c(s1)c1cnn(CC(=O)NCCc3ccccc3)c(=O)c1n2C`, for which the inhibition is 15.1% (inactive).

Consider `CN(C(=O)CSc1nc2c(c(=O)[nH]1)CCCC2)C1CCCCC1`, for which the inhibition is 4.83% (inactive).

For the compound `CCc1cc2c(NCCC(=O)O)ncnc2s1`, the inhibition was 12.3% (inactive).

Consider `CC(C)(C)C(=O)Oc1cc(N)n(S(=O)(=O)c2ccccc2)n1`, for which the inhibition was -12% (inactive).

In the case of `CC(C)CCNC(=O)NC(=O)CSc1nnc(-c2ccccc2Br)o1`, the inhibition is -3.6% (inactive).

With `O=C1c2cccnc2C(O)N1Cc1ccc(F)cc1` (stereo not given), the inhibition is 10.8% (inactive).

For `Cc1cccn2c(=O)c3cc(C#N)c(=O)n(CCCN4CCOCC4)c3nc12`, the inhibition was 11.2% (inactive).

For the compound `Nc1cc(C(=O)O)ccc1Nc1ccccc1`, the inhibition was -4.17% (inactive).

As to `CCn1c(Cc2ccc(OC)cc2)nnc1SCC(=O)Nc1cccc(C(=O)OC)c1`, the inhibition is 12.3% (inactive).

Regarding `COCCNC(=O)c1ccc2c(c1)nc(C)n2-c1cccc(F)c1`, the inhibition is 15.5% (inactive).

In the case of `Cc1ccc2cc(CN(CC(C)C)C(=O)C3CCCO3)c(=O)[nH]c2c1` (stereo not given), the inhibition was 3.89% (inactive).

Regarding `CCn1c(=S)sc2nc(C)sc21`, the inhibition was 13.4% (inactive).

For `O=C(OCCCN1C(=O)c2ccccc2C1=O)c1ccco1`, the inhibition was -6.62% (inactive).

With `Cc1ccc(-c2nn(C)c(=O)c3ccccc23)cc1S(=O)(=O)N1CCOCC1`, the inhibition is 8.97% (inactive).

As to `OCc1nc2ccccc2n1CC(O)Cn1ccc2ccccc21` (stereo not given), the inhibition is 1.37% (inactive).

With `O=C(c1cnsn1)N1CCN(c2ccccn2)CC1`, the inhibition was 4.49% (inactive).

With `Cc1ccccc1CSCC(=O)c1c(N)n(C)c(=O)n(C)c1=O`, the inhibition is -5.02% (inactive).

With `CCC(=O)N1CCc2cc(OC)c(OC)cc2C1COc1ccc(C(=O)OC)cc1` (stereo not given), the inhibition is 23.8% (inactive).

As for `O=C(Cn1nnc(-c2cccc(C(F)(F)F)c2)n1)NC(=O)NCc1ccco1`, the inhibition is -0.353% (inactive).

`CCN(CC)S(=O)(=O)c1ccc(C(=O)Oc2ccc3c(c2)OCO3)cc1`: the inhibition was 1.83% (inactive).

Regarding `COc1ccccc1NC(=O)c1ccc(NC(=O)CSc2nnnn2C)cc1`, the inhibition is 12.1% (inactive).

Turning to `CCOc1ccc(NC(=O)CN(C)S(=O)(=O)c2cccs2)cc1`, the inhibition is -60.5% (inactive).

Turning to `COc1ccc(-n2c(SCC(=O)Nc3ccc(C(=O)O)cc3)nnc2-c2cccs2)cc1`, the inhibition was 0.267% (inactive).

Turning to `COc1cccc2cc(C(=O)Nc3cccnc3N3CCOCC3)c(=O)oc12`, the inhibition is 10.7% (inactive).

For the compound `COc1cc(NC(=O)c2cc(-n3cnnc3)ccc2Cl)cc(OC)c1`, the inhibition is 15.2% (inactive).

A short description of the next test: inhibitors of poly I:C-induced TLR3 signaling, primary screen, cell-based, poly I:C stimulus, luciferase, 10K MLSCN set (AID 602277;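 active = inhibition of the reporter signal at or above 50%; inactive = inhibition below 50%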). Particulars: HEK293-TLR3 RL24 IRF3 luciferase reporter, at 10 µM, active compounds read high. On the technique in general: A reporter such as luciferase makes a cellular process visible.
Take `Cc1ccc(NC2=NC(c3ccccc3)n3c(nc(C)cc3=O)N2)cc1` (stereo not given): the inhibition is 19.7% (inactive).

With `CC(C)NC(=O)NC(=O)COc1cccc2c1OC(C)(C)C2`, the inhibition is 29.7% (inactive).

Consider `COCCOc1nc2ccccc2nc1C`, for which the inhibition was 2.62% (inactive).

Regarding `O=C(CSc1nnc2scc(-c3ccccc3)n12)N1CCN(Cc2ccccc2)CC1`, the inhibition is 7.98% (inactive).

Take `CN1CCCN(C(=O)c2cc(=O)[nH]c3ccccc23)c2nc3ccccc3nc21`: the inhibition was 34.1% (inactive).

Take `CCOc1ccc(OCC)c(NC(=O)C2CCN(S(=O)(=O)c3cnc[nH]3)CC2)c1`: the inhibition is 10.8% (inactive).

Regarding `CC(=O)Nc1cccc(NC(=O)CSc2nnnn2C(C)C)c1`, the inhibition is 12.5% (inactive).

Regarding `CCc1ccc2oc(-c3cc(N)ccc3Cl)nc2c1`, the inhibition was -60.1% (inactive).

For `CC(C)CCn1c(SCC#N)nc2c(sc3ccccc32)c1=O`, the inhibition is 14.8% (inactive).

In the case of `O=c1c2c(nc3nc(COc4ccccc4)[nH]n13)CCC2`, the inhibition is 18% (inactive).

As to `CCCCC(=O)Nc1nn(CCC)c2nc3ccccc3cc12`, the inhibition is -0.131% (inactive).

As for `COc1nc2ccc(C)cc2cc1-c1noc(-c2cccnc2)n1`, the inhibition was -7.44% (inactive).

Take `O=C(NC1CCCc2ccccc21)C1CCN(S(=O)(=O)c2cnc[nH]2)CC1` (stereo not given): the inhibition was 19.5% (inactive).

For the compound `CCn1cc(C2=NOC(C(=O)Nc3cc(C)nn3-c3ccccc3)C2)c(C)n1` (stereo not given), the inhibition was 98.7% (active).

On to `CC(C)CC(c1nnnn1C1CCCC1)N1CCN(c2ccccc2F)CC1` (stereo not given), for which the inhibition is 26.4% (inactive).

Turning to `Cc1cc2c(s1)c1cnn(CC(=O)NCCc3ccccc3)c(=O)c1n2C`, the inhibition was -1.81% (inactive).

As for `CN(C(=O)CSc1nc2c(c(=O)[nH]1)CCCC2)C1CCCCC1`, the inhibition was 18.3% (inactive).

Turning to `CCc1cc2c(NCCC(=O)O)ncnc2s1`, the inhibition is 17.4% (inactive).

On to `CC(C)(C)C(=O)Oc1cc(N)n(S(=O)(=O)c2ccccc2)n1`, for which the inhibition was -7.53% (inactive).

For the compound `CC(C)CCNC(=O)NC(=O)CSc1nnc(-c2ccccc2Br)o1`, the inhibition is 20.3% (inactive).

Turning to `O=C1c2cccnc2C(O)N1Cc1ccc(F)cc1` (stereo not given), the inhibition was 17.7% (inactive).

Regarding `Cc1cccn2c(=O)c3cc(C#N)c(=O)n(CCCN4CCOCC4)c3nc12`, the inhibition was 40.1% (inactive).

For the compound `Nc1cc(C(=O)O)ccc1Nc1ccccc1`, the inhibition is -19% (inactive).

For the compound `CCn1c(Cc2ccc(OC)cc2)nnc1SCC(=O)Nc1cccc(C(=O)OC)c1`, the inhibition was 8.51% (inactive).

For the compound `COCCNC(=O)c1ccc2c(c1)nc(C)n2-c1cccc(F)c1`, the inhibition was 17.5% (inactive).

As for `Cc1ccc2cc(CN(CC(C)C)C(=O)C3CCCO3)c(=O)[nH]c2c1` (stereo not given), the inhibition was 26.4% (inactive).

For the compound `CCn1c(=S)sc2nc(C)sc21`, the inhibition was 15% (inactive).

In the case of `O=C(OCCCN1C(=O)c2ccccc2C1=O)c1ccco1`, the inhibition is -11.6% (inactive).

On to `Cc1ccc(-c2nn(C)c(=O)c3ccccc23)cc1S(=O)(=O)N1CCOCC1`, for which the inhibition was 30.3% (inactive).

For the compound `OCc1nc2ccccc2n1CC(O)Cn1ccc2ccccc21` (stereo not given), the inhibition was -8.82% (inactive).

For `O=C(c1cnsn1)N1CCN(c2ccccn2)CC1`, the inhibition is -0.785% (inactive).

`Cc1ccccc1CSCC(=O)c1c(N)n(C)c(=O)n(C)c1=O`: the inhibition was -20.8% (inactive).

As to `CCC(=O)N1CCc2cc(OC)c(OC)cc2C1COc1ccc(C(=O)OC)cc1` (stereo not given), the inhibition is 6.29% (inactive).

For the compound `O=C(Cn1nnc(-c2cccc(C(F)(F)F)c2)n1)NC(=O)NCc1ccco1`, the inhibition is 5.76% (inactive).

In the case of `CCN(CC)S(=O)(=O)c1ccc(C(=O)Oc2ccc3c(c2)OCO3)cc1`, the inhibition is 9.42% (inactive).

For the compound `COc1ccccc1NC(=O)c1ccc(NC(=O)CSc2nnnn2C)cc1`, the inhibition is 25.6% (inactive).

Take `CCOc1ccc(NC(=O)CN(C)S(=O)(=O)c2cccs2)cc1`: the inhibition was -62.8% (inactive).

Consider `COc1ccc(-n2c(SCC(=O)Nc3ccc(C(=O)O)cc3)nnc2-c2cccs2)cc1`, for which the inhibition is 6.83% (inactive).

Take `COc1cccc2cc(C(=O)Nc3cccnc3N3CCOCC3)c(=O)oc12`: the inhibition is 4.05% (inactive).

Turning to `COc1cc(NC(=O)c2cc(-n3cnnc3)ccc2Cl)cc(OC)c1`, the inhibition is 17.9% (inactive).
